Bioassay records (PubChem BioAssay)
KDM5B inhibitor: inhibitors of human KDM5B histone demethylase. 220,000 tested, 2.6% active. Potency, µM (top dose mostly 57.7 µM), actives largely listed as inhibitors. KDM5B demethylase, FDH-coupled NADH fluorescence (FDH is formaldehyde dehydrogenase); also: nearly all actives have a fitted effect of over 70% in size
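Compound dilutions met 200 nM (final) KDM5BΔAP for 10 min at room temperature before substrate addition. The substrate mix held 12.5 µM H3K4me3 with cofactors 25 µM α-ketoglutarate and 50 µM Fe²⁺. NADH signal gain over 30 min defined activity.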
IP6K1 inh: inhibitors of human IP6K1 | Q92551 | IP6K1 kinase, ADP-Glo luminescence, 2 h; active compounds read low | activity change, % (series mostly up to about 58 µM) | 140,000 tested, 0.81% active; in the data active = activity change below about -25%
Target sequence (Q92551 whole entry, looked up): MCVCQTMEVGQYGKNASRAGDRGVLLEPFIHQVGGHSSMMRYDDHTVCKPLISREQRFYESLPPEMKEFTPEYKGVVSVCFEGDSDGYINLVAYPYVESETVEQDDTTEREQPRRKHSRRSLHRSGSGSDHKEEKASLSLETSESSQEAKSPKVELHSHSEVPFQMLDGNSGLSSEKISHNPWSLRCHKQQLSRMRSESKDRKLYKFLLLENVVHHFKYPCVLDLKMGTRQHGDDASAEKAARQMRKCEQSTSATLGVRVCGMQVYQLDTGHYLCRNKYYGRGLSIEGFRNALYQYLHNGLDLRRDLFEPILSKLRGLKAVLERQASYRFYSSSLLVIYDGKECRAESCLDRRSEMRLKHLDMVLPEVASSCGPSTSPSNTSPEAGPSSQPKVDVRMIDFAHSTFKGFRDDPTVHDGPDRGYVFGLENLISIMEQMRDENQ
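ADP-Glo luminescence measures ADP made by human IP6K1 during a 2 h RT reaction with ATP/IP6 (mix at 1.3 mM/130 uM); top library doses 57.5 and 19.1 uM final.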
HEK293 viab: cell viability loss counter-screen. HEK-293-SNCA-luc viability, GF-AFC fluorescence, 24 h. Potency, µM (series often up to 57.1 µM), usual class: cytotoxic. 150,000 tested, 0.12% active; also: nearly all actives have a fitted effect of over 30% in size
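HEK-293-SNCA-luc cells (1500/well) plated 24 h, then exposed 24 h to a dilution series; GF-AFC added 30 min at 37C, fluorescence 405/540 nm; normalised to medium-only and DMSO wells, Hill fit.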
SNCA expr inh: inhibitors of alpha-synuclein (SNCA) gene expression | 140,000 tested, 0.17% active | HEK-293 SNCA-luciferase knock-in, luminescence, 24 h | Potency, µM (doses to about 57.2 µM), hits mostly inhibitors; also: nearly all actives have a fitted effect of over 45% in size
IP6K1 conf: confirmation of human IP6K1 inhibitors | AID 1645852 | 1,200 tested, 13% active | Potency, µM (doses to about 49 µM), most hits filed as inhibitors | shares compounds with IP6K1 inh | recombinant IP6K1 kinase, ADP-Glo luminescence, 2 h; also: nearly all actives have a fitted effect of over 65% in size
Each line names hits and unclear results; the compound was inactive in the other large screens (follow-up assays come after a bar, where shown); ! = not confirmed by another sample. Shown are actives, neighbours in structure and some others; about 3% of the full set was active somewhere. Unless noted, calls follow the shape of the dose curve; as a rule, active = well fitted curve in the direction sought with a large enough effect; inconclusive = small, poorly fitted or top-dose-only effect, or another doubt; inactive = no such curve, though single readings can be large; an effect the other way counts as inactive or inconclusive.

CN(C)CCC#CC(O)(c1ccccc1)C1CCCCC1 (stereo not drawn)	none (no result: IP6K1 inh, HEK293 viab, SNCA expr inh)
O=C1Nc2ccc(-c3ccccc3)cc2C(=O)N2CC[C@H](NS(=O)(=O)c3cccs3)[C@@H]12	SNCA expr inh inconclusive
CN1CCOc2c(C(=O)NCc3cccnc3)cc(-c3ccccc3F)cc21	KDM5B inhibitor 25µM, IP6K1 inh -29, HEK293 viab inconclusive | IP6K1 conf inactive
CSc1ccc(CCNC(=O)c2cnc3c(C)cccn3c2=O)cc1	IP6K1 inh -29 | IP6K1 conf inactive
CCOC(=O)c1cccc(NC(=O)CCCn2nc(C)c3c(C)n(-c4ccccc4)nc3c2=O)c1	IP6K1 inh -100 | IP6K1 conf inactive
COCCN1C(=O)c2ccccc2C(C(=O)NCc2ccccc2Cl)C12CCCC2 (stereo not drawn)	KDM5B inhibitor inconclusive
Cc1sc(-c2ccccc2)nc1-c1ccc(C(C)(C)C)cc1	none (no result: IP6K1 inh, HEK293 viab, SNCA expr inh)
OCCCNc1cc(-c2ccnc(Nc3cccc(Cl)c3)n2)ccn1	IP6K1 inh -26, HEK293 viab inconclusive, SNCA expr inh inconclusive (no result: KDM5B inhibitor) | IP6K1 conf inconclusive
CN1CCN(C(C(=O)O)c2c[nH]c3cc(OCc4ccccc4)ccc23)CC1 (stereo not drawn)	none (no result: IP6K1 inh, HEK293 viab, SNCA expr inh)
Cc1cc(CNC(=O)Cc2nonc2C)c2[nH]c(-c3ccccc3)c(C)c2c1	KDM5B inhibitor inconclusive, IP6K1 inh -29 | IP6K1 conf inactive
CN(C)c1ccc(NC(=O)c2cc(C(C)(C)C)cc(C(C)(C)C)c2)cc1	none (no result: IP6K1 inh, HEK293 viab, SNCA expr inh)
CC(C)C(=O)Nc1cccc(C(=O)Nc2nnc(C(F)(F)F)s2)c1	IP6K1 inh -29 | IP6K1 conf inactive
Cc1nn(-c2ccccc2)c2c1C(C1CC1)N(CC1CN(C(=O)Nc3ccc(Cl)cc3)C1)C2=O (stereo not drawn)	none (no result: KDM5B inhibitor, HEK293 viab, SNCA expr inh)
Cc1cccc(C)c1Nc1c(-c2ccccc2Cl)nc2cnccn12	KDM5B inhibitor inconclusive, HEK293 viab inconclusive
CCCNc1c(NC(=O)Nc2ccc(C)cc2)c(=O)oc2ccccc12	none (no result: IP6K1 inh, HEK293 viab, SNCA expr inh)
Clc1ccc2c(c1)-n1cc(-c3ccccc3)nc1CO2	IP6K1 inh -28, HEK293 viab inconclusive | IP6K1 conf inconclusive
CC[C@@H]1C(=O)N(C)c2cnc(Nc3ccc(C(=O)NC4CCN(C)CC4)cc3OC)nc2N1C1CCCC1	HEK293 viab inconclusive (no result: KDM5B inhibitor, IP6K1 inh) | IP6K1 conf inactive
Clc1cccc(-c2ccc(CN3CCN(C4CCNC4)CC3)o2)c1 (stereo not drawn)	KDM5B inhibitor inconclusive, IP6K1 inh -28 | IP6K1 conf inactive
O=C(c1ccco1)N(Cc1cccnc1)c1nc2ccc(F)cc2s1	IP6K1 inh -27 | IP6K1 conf inactive
Cc1ccc(Cc2ccccc2C(=O)N2CCOC(C(F)(F)F)C2)cc1 (stereo not drawn)	none
CC(C)=CCC/C(C)=C/C=N/NC(=S)Nc1ccccc1	none (no result: IP6K1 inh, HEK293 viab, SNCA expr inh)
CCCc1noc(-c2cccn3c(CNC(=O)CC4CCCCC4)nnc23)n1	KDM5B inhibitor inconclusive
COc1cccc(NC(=O)c2cc(-c3ccc(C(F)(F)F)cc3)nc3c2cnn3C)c1	none (no result: KDM5B inhibitor, HEK293 viab, SNCA expr inh)
Cc1c(Cl)cccc1-n1ncc(C(=O)Nc2ccc(Br)cc2F)c1C1CCNCC1	KDM5B inhibitor inconclusive, IP6K1 inh -26 | IP6K1 conf inconclusive
Cc1ccn2c(Nc3ccc4c(c3)OCCO4)c(-c3cccs3)nc2c1	KDM5B inhibitor inconclusive, IP6K1 inh -27 | IP6K1 conf inactive
COc1ccc(-c2cn(C)c(=O)n3cc(COc4ccnn4C)nc23)cc1	KDM5B inhibitor inconclusive
O=C(c1ccc2[nH]ccc2c1)N1CCC2(CC1)N=C(c1ccc(Br)cc1)NO2	none
O=C(NOCC1CC1)c1ccc(F)c(F)c1Nc1ccc(I)cc1Cl	none (no result: KDM5B inhibitor) | IP6K1 conf inactive
CCC(CC)NC(=O)COC(=O)c1cc(S(=O)(=O)N(CC)CC)ccc1N1CCCCC1	none (no result: IP6K1 inh, HEK293 viab, SNCA expr inh)
COc1ccccc1N1CCN(C[C@@H]2C=C(C)[C@H](Cc3nnc(-c4cncn4C)o3)C[C@H]2C(C)C)CC1	HEK293 viab inconclusive, SNCA expr inh inconclusive
Cc1ccc(-c2noc([C@@H]3C[C@@H](O)CN3CC3CC3)n2)cc1F	none
Cn1nnnc1Sc1ncnc2scc(-c3cc4ccccc4o3)c12	none (no result: KDM5B inhibitor, IP6K1 inh, HEK293 viab, SNCA expr inh) | IP6K1 conf inactive
COc1ccc(-c2nc(C)nc3c2CN(C(C)=O)CC3)cc1	KDM5B inhibitor inconclusive
Cc1[nH]c(/C=C2\C(=O)Nc3ccc(F)cc32)c(C)c1C(=O)NC[C@H](O)CN1CCOCC1	none (no result: KDM5B inhibitor, SNCA expr inh) | IP6K1 conf inactive
O=C(C1CCCN(C2CCN(c3ncnc4sccc34)CC2)C1)N1CCCC1 (stereo not drawn)	KDM5B inhibitor inconclusive, IP6K1 inh -28, SNCA expr inh inconclusive | IP6K1 conf inactive
COc1cc(/C=C(\C#N)C(=O)c2ccc(C)cc2)ccc1OCc1ccc(Cl)cc1Cl	none (no result: IP6K1 inh, HEK293 viab, SNCA expr inh)
CC(=O)N1CC2(CCCN(Cc3cc4ccccc4[nH]3)C2)Cc2ccccc21 (stereo not drawn)	none
CN=C(NC)NCc1ccc(Br)s1	none (no result: IP6K1 inh, HEK293 viab, SNCA expr inh)
CN1C(=S)SC(C)(C)C1/[N+]([O-])=C/c1ccco1 (stereo not drawn)	none (no result: IP6K1 inh, HEK293 viab, SNCA expr inh)
O=c1cc(N2CCOCC2)oc2c(-c3ccccc3O)nccc12	none
C#CCNC(=O)C1CCN(Cc2ccccc2-c2ccc(C)c(Cl)c2)CC1	none (no result: KDM5B inhibitor, HEK293 viab, SNCA expr inh)
O=[N+]([O-])c1ccc(CNc2nc(NCc3cccc(C(F)(F)F)c3)nc3nc[nH]c23)cc1	IP6K1 inh -75 (no result: KDM5B inhibitor, SNCA expr inh) | IP6K1 conf 1.6µM!
COC(=O)c1cc(NC(=O)CC2C(=O)OCCN2Cc2ccccc2)cc(C(=O)OC)c1 (stereo not drawn)	IP6K1 inh -33 | IP6K1 conf inactive
COC(=O)c1ccc(OC(=O)c2ccc(COc3ccccc3)o2)cc1	none (no result: IP6K1 inh, HEK293 viab, SNCA expr inh)
Nc1cccc(-c2ccc(N3CCOCC3)nn2)c1	IP6K1 inh -30, SNCA expr inh inconclusive | IP6K1 conf inconclusive
CC1=CC(=O)C2(CCCCC2)NC1	none (no result: IP6K1 inh, HEK293 viab, SNCA expr inh)
CCOc1ccc(CNC(=O)CCS(=O)(=O)c2cc3c4c(c2)CCN4C(=O)CC3)cc1OC	IP6K1 inh -28 | IP6K1 conf inactive
CCOc1ccccc1-c1noc(-c2nnn3c2COC(c2ccc(F)cc2)C3)n1 (stereo not drawn)	KDM5B inhibitor inconclusive
